Out of some 320,000 compounds screened, about 190 (0.059%) were called active. Cut-off read from the data, not from the text of the source: active = inhibition above about 10% (passing the limit was not always enough); inconclusive = no clear call, values can overlap the other calls. The full list was thinned out, with actives kept by preference.

For the experiment, the target named is UDP-galactopyranose mutase (Mycobacterium tuberculosis (strain ATCC 25618 / H37Rv)) (UniProt P9WIQ1). Briefly: M. tuberculosis UGM enzyme inhibitors, primary screen, biochemical, fluorescence polarization, single point (AID 504406). Conditions: purified UGM, fluorescence polarization probe displacement; at 10 µM; active compounds read high.
UDP-galactopyranose mutase (Mycobacterium tuberculosis (strain ATCC 25618 / H37Rv)), sequence (P9WIQ1 whole entry, looked up): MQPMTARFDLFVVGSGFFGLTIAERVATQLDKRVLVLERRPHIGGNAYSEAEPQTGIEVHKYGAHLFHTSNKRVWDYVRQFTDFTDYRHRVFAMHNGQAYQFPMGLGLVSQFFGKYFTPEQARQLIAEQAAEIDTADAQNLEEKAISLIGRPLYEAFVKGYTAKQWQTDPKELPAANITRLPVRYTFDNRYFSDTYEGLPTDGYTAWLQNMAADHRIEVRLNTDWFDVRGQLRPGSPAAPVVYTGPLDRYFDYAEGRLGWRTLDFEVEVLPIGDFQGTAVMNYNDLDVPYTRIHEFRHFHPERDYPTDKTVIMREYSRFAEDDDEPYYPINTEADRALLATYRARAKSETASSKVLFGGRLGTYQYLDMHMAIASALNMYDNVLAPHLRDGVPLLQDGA
A word on the inhibition: it is the relative decrease from the control value, in per cent. On to `CC(CNC(=O)Cn1cnc2c(OCc3ccccc3)ncnc21)c1ccccc1` (stereo not drawn), for which the inhibition was -1.84% (inactive). Then `COc1ccc(-c2nnc(SC(=O)N3c4ccccc4Sc4ccccc43)o2)cc1`, with -0.412% (inactive); and `Cc1cccc(N(CC(=O)Nc2ccc(-c3nc4ccc(C)cc4s3)cc2)S(C)(=O)=O)c1`, with -2.81% (inactive). Regarding `O=C(O)C1CC=CCC1C(=O)NCCc1ccccc1` (stereo not drawn), the inhibition is -0.437% (inactive).

With `COC(=O)C1=C(C(=O)OC)[C@@H]2N(C)c3ccccc3[C@@]23C[C@@H](C(=O)OC)N(C(C)=O)C3=N1`, the inhibition is -0.842% (inactive). For `COC(=O)/C=C(\Oc1ccccc1)C1(O)CCCCC1`, the inhibition is -0.0675% (inactive).

In the case of `FC(F)(F)c1cc(-c2ccco2)nc(NCc2ccc(Cl)cc2)n1`, the inhibition is -0.748% (inactive). For `COc1ccnc(Oc2ccccc2)c1-c1ncn[nH]1`, the inhibition is 1.4% (inactive). `O=C(O)c1ccc(F)c(S(=O)(=O)Nc2ccccc2)c1`: the inhibition was 2.67% (inactive). The value for `C=C(Br)CN1CCN(CC(=C)Br)CC1` was 2.58% (inactive). With `C=CC[C@@H](CC(=O)NCCO)C(=O)N[C@H](C)COC(=O)[C@@H](CC=C)CC(=O)OC(C)(C)C`, the inhibition was -0.634% (inactive). For the molecule `COCCCNC(NC(=O)c1ccc(C)cc1)C(Cl)(Cl)Cl` (stereo not drawn), the inhibition is -0.407% (inactive). On to `CC(NC(=O)c1ccc(S(=O)(=O)Nc2ccccc2)cc1)c1ccc(S(N)(=O)=O)cc1` (stereo not drawn), for which the inhibition is -0.443% (inactive). Turning to `COCCn1c(SCc2nc3cc(OC)c(OC)cc3c(=O)[nH]2)nnc1-c1ccncc1`, the inhibition is 0.376% (inactive). Consider `COc1cc(/C=C/C(=O)OCC(=O)NC2CC2)cc(OC)c1OC`, for which the inhibition is 0.117% (inactive).

Regarding `CCOc1cc(C(=O)Nc2ccc(S(=O)(=O)Nc3cnc4ccccc4n3)cc2)cc(OCC)c1OCC`, the inhibition was -1.61% (inactive). `O=C(C[n+]1cc(Br)cc2ccccc21)c1ccc(F)cc1`: the inhibition was -0.457% (inactive). Consider `CCOc1ccc(CCNC(=O)COC(=O)c2ccc(F)c(S(=O)(=O)N3CCOCC3)c2)cc1OCC`, for which the inhibition was 0.417% (inactive). For `COc1cccc(C2=CC(=O)C[C@H](c3ccc(OC)c(OC)c3)C2)c1`, the inhibition is -3.83% (inactive). Then `Cc1cc(C)n(CCNC(=O)CC2C(=O)NCCN2Cc2ccc(C)o2)n1` (stereo not drawn), with -1.39% (inactive); and `COc1cc(OC)cc(/C(N)=N/O)c1`, with 1.41% (inactive); and `O=C(NCc1ccco1)C1CCCN1S(=O)(=O)c1ccccc1C(F)(F)F` (stereo not drawn), with 5.45% (inactive). Then `O=C(COc1cc(Cl)c(Cl)cc1Cl)NCCc1ccccn1`, with 1.96% (inactive); and `CC(=O)C1=C(O)C(=O)N(c2ccc(S(N)(=O)=O)cc2)C1c1ccccc1F` (stereo not drawn), with 3.63% (inactive). The value for `COc1ccccc1NC(=O)N1CCCC1C(=O)NCc1cccs1` (stereo not drawn) was 0.501% (inactive); that for `CN1CCN(Cc2nc3cc(NC(=O)COc4ccc([N+](=O)[O-])cc4)ccc3n2C)CC1` was -1.12% (inactive); that for `COc1cc(CC(=O)N2CCC(n3nccc3NC(=O)C3CC3)CC2)cc(OC)c1OC` was 0.38% (inactive).

Consider `COCCN(C(=O)C(C)C)c1nnc(-c2ccc(C(C)(C)C)cc2)s1`, for which the inhibition was 2.82% (inactive).

The values above are taken from PubChem BioAssay AID504406 (Broad Institute, 2011).
